# Assay outcomes (PubChem)
# Neddyl block – blocks human cullin neddylation. P61081+Q13564. TR-FRET cullin neddylation, biochemical. AID 651699. calls only at 25 µM. 360,000 tested, 0.58% active; in the data active = inhibition above about 36%
# FAS TE block – inhibitors of human fatty acid synthase thioesterase domain; recombinant FAS-TE, OMFH fluorogenic substrate, fluorescence endpoint; inhibition, % at 15 µM; 360,000 tested, 0.67% active;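 active = compounds whose normalised, plate-corrected inhibition of enzyme fluorescence in the single-dose primary screen is 50% or more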;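 note: 0% = DMSO with enzyme and 100% = substrate without enzyme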
# PfG6PD inh – PfG6PD (Plasmodium falciparum) enzyme inhibition | PfGluPho enzyme, NADPH resazurin-diaphorase fluorescence | inhibition, % at 20 µM | 350,000 tested, 0.78% active | AID 504690;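 active = inhibition reaching at least a set limit at 20 µM in the primary screen, cut at about 59% in these data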;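 note: 0% = DMSO wells with substrate and 100% = DMSO wells lacking glucose-6-phosphate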
# KLK7 zymogen act – activates the human kallikrein-7 zymogen; P49862; purified proKLK7, EDANS-DABCYL substrate fluorescence; 100% is mature enzyme control, 0% vehicle; activation, % at 7 µM; 370,000 tested, 0.9% active;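 active = activation above the mean of all tested compounds plus 3 SD, computed per campaign excluding outliers beyond control limits, cut at about 13% in these data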
# Target sequence (P49862 whole entry, looked up): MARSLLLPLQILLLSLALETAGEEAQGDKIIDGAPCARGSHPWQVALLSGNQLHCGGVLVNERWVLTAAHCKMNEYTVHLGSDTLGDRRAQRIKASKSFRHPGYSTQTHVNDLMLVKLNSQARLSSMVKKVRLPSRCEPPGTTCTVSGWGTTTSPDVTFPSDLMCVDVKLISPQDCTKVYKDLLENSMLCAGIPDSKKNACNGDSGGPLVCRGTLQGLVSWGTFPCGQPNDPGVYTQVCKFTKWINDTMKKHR
# KLK7 act conf – confirmation of human kallikrein-7 zymogen activators; 3,200 tested, 68% active; shares compounds with KLK7 zymogen act; AID 686949; activation, % at 7 µM; purified proKLK7, EDANS-DABCYL substrate fluorescence; scaled: vehicle 0, mature enzyme 100;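 active = activation, as change over the incubation, above the mean of all tested compounds plus 3 SD, cut at about 13% in these data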
# EDANS-DABCYL int – optically interferes with EDANS-DABCYL signal, flagging KLK7 hits; AID 686952; 3,200 tested, 80% active; shares compounds with KLK7 zymogen act; EDANS-DABCYL substrate fluorescence interference, no enzyme, 4 h; solvent 0%, active enzyme control 100%; activation, % at 7 µM;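 active = activation above the all-compound mean plus 3 SD, ignoring values outside control-based bounds, cut at about 4.8% in these data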;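 note: value is the 4 h activation minus the activation read at time zero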
# EDANS interf – optically interferes with EDANS-DABCYL fluorescence, kallikrein-7 activator counter-screen | 250 tested, 20% active | EC50, µM | EDANS-DABCYL peptide fluorescence interference, no enzyme | shares compounds with KLK7 zymogen act;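 active = compounds that raise the fluorescence signal in this interference counterscreen, with EC50 at or below 10 µM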;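 note: intact quenched peptide substrate alone read at 355 nm excitation and 520 nm emission; signal is fluorescence gain from T0 to T4 after four hours at room temperature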
# Starred values were filed as active, the others as inactive; i = inactive; · = not tested or not shown. This is a sample that favours compounds with a hit; in the whole collection about 2.7% have one here.
SMILES,Neddyl block,FAS TE block,PfG6PD inh,KLK7 zymogen act,KLK7 act conf,EDANS-DABCYL int,others
O=S(=O)(Nc1ccc(-c2cn3cccnc3n2)cc1)c1ccccc1,·,-4,-3,65*,22*,22*,
COc1ccc(S[C@]2(C(=O)N3CCN(C(C)=O)CC3)CC(=O)N(C(=O)Nc3ccc(C)c(Cl)c3)[C@@H]2c2ccc(OC)cc2)cc1,·,·,·,0,·,·,
C=CCOc1c2ccc(C(=O)NCc3ccccc3OC)cc2nn1C,·,-8,3,14*,11,15*,
CC(=O)NN1C(=O)c2ccccc2NC1c1ccccc1F (stereo unspecified),·,-4,1,29*,19*,18*,
COc1cc(-n2c(C)nc3cc(C(=O)N4CCCC4)ccc32)cc(OC)c1OC,·,·,·,0,·,·,
Cn1c2ccccc2c(=O)c2cc(NCCCN3CCOCC3)ccc21,i,-8,26,75*,70*,76*,
Cc1ccc(-n2c(SCC(=O)Nc3ccc(Oc4ccccc4)cc3)nnc2-c2cccc(C)c2)cc1,·,·,·,0,·,·,
Cc1csc2nc(O)c(C(=O)NC3CCCCC3C)c(=O)n12 (stereo unspecified),i,19,-8,0,·,·,
COC(=O)[C@]12C[C@H](CC(=O)NCCCN3CCCC3=O)C(=O)N(Cc3ccc(Cl)cc3Cl)C1=C[C@H](C(C)(C)C)O[C@@H]2C,·,·,·,-1,·,·,
CCCNC(=O)COC(=O)c1cc(-c2ccc(OC)cc2)nc2ccccc12,·,10,3,52*,-71,-60,
COc1ccccc1C(NC(=O)C1CCN(CCOc2ccc(Cl)cc2Cl)CC1)c1ccccn1 (stereo unspecified),i,0,·,0,·,·,
c1coc(C2Nc3ccccc3-c3nc4ccccc4n32)c1 (stereo unspecified),·,10,20,16*,39*,40*,
COC(=O)[C@H](Cc1c[nH]c2ccccc12)NC(=O)Nc1ccccc1OC,i,1,0,0,·,·,
Cc1ccc2nc3c(cc(C(=O)NCCCn4ccnc4)n3C)c(=O)n2c1,i,-7,-1,67*,62*,79*,
CCCN1CCS(=O)(=O)N(Cc2cn(Cc3ccc(OC)cc3)nn2)C(C(=O)OC)C1 (stereo unspecified),·,·,·,0,·,·,
CCC(NC(=O)COc1cc2c(c3oc(=O)c(C)c(C)c13)CCC(C)(C)O2)C(=O)O (stereo unspecified),·,-1,16,38*,73*,74*,
O=c1[nH]c(Nc2ccccn2)cc2ccccc12,·,18,25,22*,21*,21*,
Cc1ccc(Cl)cc1NC(=O)C1CCCCC1C(=O)O (stereo unspecified),i,-5,-15,15*,2,0,
O=C(C1CC1)N1CCc2cc(Br)c(S(=O)(=O)NCCCN3CCCCC3)cc21,·,·,·,0,·,·,
Cc1ccccc1OCC(=O)NCC(=O)N/N=C/c1cccc([N+](=O)[O-])c1,·,·,·,0,·,·,
O=C(CCC(=O)N1CCN(C2c3ccccc3-c3ccccc32)CC1)Nc1nnc(C(F)(F)F)s1,·,·,·,0,·,·,
COC(=O)[C@]12C[C@H](CC(=O)N3CCCC3)C(=O)N(Cc3ccc(Cl)cc3Cl)C1=C[C@H](C(C)(C)C)O[C@@H]2C,·,·,·,0,·,·,
O=C(c1cc2c(s1)-c1ccccc1OC2)N1CCc2ccccc2C1,·,6,11,-34,·,·,
CCc1cc2c(=O)nc3n(c2s1)Cc1ccccc1/C3=C(/O)c1cccc([N+](=O)[O-])c1,i,21,3,·,·,·,
COC1C=CC=C(C)C(=O)NC2=CC(=O)C(N)=C(CC(C)CC(OC)C(O)C(C)C=C(C)C1OC(N)=O)C2=O (stereo unspecified),i,-1,-40,1,·,·,
SMILES,Neddyl block,FAS TE block,PfG6PD inh,KLK7 zymogen act,KLK7 act conf,EDANS-DABCYL int,others
COc1ccc(C2C3=C(CCCC3=O)Nc3nc(C(F)(F)F)nn32)c(OC)c1OC (stereo unspecified),i,-2,-6,23*,38*,36*,
CC(C)(C)OC(=O)N1CCC(c2ccc[nH]2)(c2c[nH]c3ccccc23)CC1,·,·,·,1,·,·,
O=C(NC1CCCCC1)c1cc([N+](=O)[O-])ccc1N1CCCC1,i,46,7,0,·,·,
Cc1cccnc1NC(=O)c1ccc([N+](=O)[O-])o1,i,-10,18,17*,19*,21*,
Cc1nc2sc(C(=O)NCc3nccs3)c(N)c2c(C)c1Cl,·,·,·,84*,63*,68*,
O=C(c1cc([N+](=O)[O-])ccc1N1CCOCC1)N1CCCCC1,i,-10,2,0,·,·,
COc1ccc(-c2cc(C(=O)NCCN3CCOCC3)c3ccccc3n2)cc1,·,-16,7,15*,6,0,
